KinaseGlo FLuc: Counterscreen for Luciferase (Kinase-Glo TM) Inhibition; Potency, µM (doses to about 38.3 µM), for the others: at the top dose activity change, negative = inhibition, usual class: inhibitors; 200,000 tested, 0.28% active; Kinase-Glo luciferase, ATP luminescence, 8 min; Luciferin 4-monooxygenase (Photuris pensylvanica), Q27757; also: nearly all actives have a fitted effect of over 60% in size
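Substrate mix (final 50 mM imidazole pH 7.2, 50 mM KCl, 7 mM MgCl2, 10 uM ATP, 0.01% Tween 20, 0.05% BSA) plus pin-tool compound, then Kinase-Glo detection mix; 8 min ambient, luminescence read.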
VP16 counter: VP16 counterscreen qHTS for inhibitors of ROR gamma transcriptional activity; Potency, µM (doses to about 53.6 µM), for inactives: at the top dose activity, negative = inhibition, actives largely listed as inhibitors; Drosophila S2 Gal4-VP16 UAS-luciferase, luminescence, 20 h; 310,000 tested, 3.5% active;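 also: Gal4-VP16 expression switched on by copper sulfate through the metallothionein promoter; nearly all actives have a fitted effect of over 50% in size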
RORg inh: qHTS for inhibitors of ROR gamma transcriptional activity; Nuclear receptor ROR-gamma (Mus musculus), P51450; Drosophila S2 Gal4-RORgamma UAS-luciferase reporter, 20 h; Potency, µM (series often up to 53.6 µM), inactives show top-dose activity change, negative = inhibition, most hits filed as inhibitors; 310,000 tested, 5.4% active; AID 2551, 2010; also: nearly all actives have a fitted effect of over 60% in size
Target sequence (P51450 whole entry, looked up, the tested form may be a part): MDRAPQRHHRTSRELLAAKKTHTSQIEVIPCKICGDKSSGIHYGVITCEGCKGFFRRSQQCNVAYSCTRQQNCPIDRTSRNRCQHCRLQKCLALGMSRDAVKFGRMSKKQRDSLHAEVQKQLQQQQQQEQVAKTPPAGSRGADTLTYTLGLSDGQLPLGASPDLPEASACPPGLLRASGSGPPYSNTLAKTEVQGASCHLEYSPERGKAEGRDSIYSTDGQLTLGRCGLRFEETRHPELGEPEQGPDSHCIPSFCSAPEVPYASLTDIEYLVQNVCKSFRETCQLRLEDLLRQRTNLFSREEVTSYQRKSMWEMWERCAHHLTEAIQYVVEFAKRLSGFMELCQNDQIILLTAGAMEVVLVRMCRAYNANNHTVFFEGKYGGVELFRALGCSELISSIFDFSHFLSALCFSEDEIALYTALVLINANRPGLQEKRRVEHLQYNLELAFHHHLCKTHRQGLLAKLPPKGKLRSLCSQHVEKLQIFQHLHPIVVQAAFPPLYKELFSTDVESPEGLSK
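ROR gamma transcriptional activity was tracked as Gal4-UAS luciferase output in stably transfected Drosophila Schneider cells, with compound added 1 hr before 700 uM copper sulfate induction and a 20 hr ambient-temperature incubation.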
* = called active by the depositor; ? = inconclusive; . = not tested or not shown; [ ] = remark or other dose. Most compounds without a hit are left out; they make up all but 6.4% or so of the library. Calls follow the shape of the dose curve; as a rule, active = well fitted curve in the direction sought with a large enough effect; inconclusive = small, poorly fitted or top-dose-only effect, or another doubt; inactive = no such curve, though single readings can be large; an effect the other way counts as inactive or inconclusive. % is scaled to controls: 0 for no effect and ±100 for the full control effect; potency is read from the fitted curve at half-maximal effect.

SMILES	KinaseGlo FLuc	VP16 counter	RORg inh
CC(CCc1ccccc1)NS(=O)(=O)c1ccccc1Cl (centres undefined)	.	-3%	-4%
CCOc1ccc2c(c1)c(N=NC(N)=S)c(O)n2C	.	7.1µM*	?
COc1ccccc1OCc1cc(C(=O)NCc2ccc(N3CCCC3=O)cc2)no1	.	-7%	35%
CCOC(=O)N1CCN(S(=O)(=O)c2ccc(C(=O)Nc3nc4c(s3)CC(C)CC4)cc2)CC1 (centres undefined)	.	0%	-16%
Cn1nnc(NC(=S)NC(=O)/C=C/c2ccco2)n1	.	-8%	2%
Oc1cccc(/C=N/Nc2nn3cnnc3c3ccccc23)c1	.	-12%	-34%
O=C1CCCCC/C1=N/Nc1ccc(OCc2ccccc2)cc1	.	0%	17%
COc1ccc(C(=O)NC2CCCc3ccccc32)cc1Br (centres undefined)	.	3%	2%
COc1ccc(C(c2c(C)[nH]n(C(N)=S)c2=O)C(C#N)C#N)cc1 (centres undefined)	0%	4.5µM*	4.5µM*
COc1ccc(C(=S)NC2CCCCC2)cc1	.	8%	-30%
O=C(NNc1nc2c(F)cccc2s1)C1=COCCO1	0%	-28%	11µM*
C/C(=N\N=C1/NC(=O)C(C)S1)c1ccc([N+](=O)[O-])cc1 (centres undefined)	-3%	5%	?
COc1ccc(C(O)c2nc3ccccc3n2C)cc1OC (centres undefined)	11%	6.3µM*	-35%
CN(C)CCCN(C(=O)c1ccco1)c1nc(-c2ccc(Cl)cc2)cs1	.	?	-2%
CCC(=O)c1c(NCCc2ccccc2)cc(C)oc1=O	-3%	-3%	-19%
CC(C)Oc1ccc(C(=O)CCN2CCCCC2)cc1	-2%	6.3µM*	10µM*
O=C(N/N=C/c1ccc[nH]1)c1ccccc1[N+](=O)[O-]	0%	-88%	?
CCOc1ccc(NC(=O)CCC(=O)NNS(=O)(=O)c2ccccc2[N+](=O)[O-])cc1	2%	-7%	43%
N/C(=N\OC(=O)c1ccc2c(c1)OCO2)c1cccc(Br)c1	13µM*	?	-1%
O=C(CN1C(=O)c2ccccc2S1(=O)=O)c1ccccc1	0%	14µM*	8.9µM*
CN(c1ccccc1)S(=O)(=O)c1ccc(Cl)c(C(=O)Nc2nc3ccccc3[nH]2)c1	-1%	7.1µM*	4µM*
Oc1ccc(/C=N/Nc2ccc(C(F)(F)F)cn2)c(O)c1	.	-27%	?
O=C(c1cc(COc2cccc(C(F)(F)F)c2)on1)N1CCC(c2ccccc2)CC1	.	-17%	-2%
CC(C)[C@@H]1CC[C@@H](C)C[C@H]1OC(=O)C[n+]1cc(-c2ccc(Cl)cc2)n2c1CCCCC2	.	11µM*	?
CCOC(=O)CN1N=C(c2ccc(Cl)cc2)CCC1=O	.	-3%	4%
SMILES	KinaseGlo FLuc	VP16 counter	RORg inh
CCc1ccc(C(=O)CSc2n[nH]c(-c3ccncc3)n2)cc1	0%	11µM*	39%
CCOC(=O)C1CCN(Cc2ccc(O)c3ncccc23)CC1	-1%	5µM*	2.8µM*
CC[C@H](C)[C@H](NC(=O)[C@@H]1CCCN1C(=O)[C@H](Cc1cnc[nH]1)NC(=O)[C@@H](NC(=O)[C@H](Cc1ccc(O)cc1)NC(=O)[C@@H](NC(=O)[C@H](CCCN=C(N)N)NC(=O)CNC)C(C)C)[C@@H](C)CC)C(=O)O	.	1%	-2%
CCN(CC)C1CC(=O)N(c2ccc(Br)cc2)C1=O (centres undefined)	.	18µM*	13µM*
CC1(C(=O)Nc2c(F)c(F)c(F)c(F)c2F)CC1(Br)Br (centres undefined)	.	-6%	22%
COc1ccc(NC(=O)C2CCCN(C(=O)Nc3ccc(F)cc3)C2)cc1 (centres undefined)	.	-5%	18%
CCOC(=O)c1ccc(NC(=O)CC2C(=O)OCCN2CC)cc1 (centres undefined)	-3%	?	?
O=S(=O)(/N=C(/Nc1cccc2ccccc12)c1ccccc1)c1ccc(F)cc1	.	13%	2%
Cc1ccc(NS(=O)(=O)c2cccc3cccnc23)c(Cl)c1	.	-14%	?
Cc1nnc(SC(C)C(=O)N2CCc3ccccc32)s1 (centres undefined)	-2%	-5%	21%
CCOC(=O)c1cnc(SC2CC(=O)N(c3ccc(OC)c(OC)c3)C2=O)nc1N (centres undefined)	1%	3%[0.365 µM]	?
CC1=CC2C(C)(C)CC(=O)C[C@]2(C)CC1COc1ccc2c(c1)CC(=O)C=C2 (some centres undefined)	1%	-13%	-2%
O=C(NNC(=S)NC(=O)c1cccnc1)c1ccccc1	3%	?	-12%
CCOC(=O)C(Cc1c[nH]c2ccccc12)NC(=O)c1ccccc1Br (centres undefined)	.	?	8.9µM*
COc1cccc(CNC(=O)c2ccc(NC(=O)C3=CSCCO3)cc2)c1	.	3%	29%
Cc1c(C(N)=O)sc2ncn(CC(=O)NCCc3ccccc3)c(=O)c12	0%	-1%	0%
COc1ccc(-c2n[nH]c(=S)n2/N=C/C=C\c2ccccc2OC)cc1	0%	?	3.5µM*
CC(C)n1c(SCC(=O)Nc2ccc(N3CCOCC3)cc2)nnc1-c1ccco1	.	-14%	39%
Cc1ccc(C)c(N2CCN(C(=O)Cc3ccc(NC4=NC5CS(=O)(=O)CC5S4)cc3)CC2)c1 (centres undefined)	.	-12%	-26%
COCCNC(=O)[C@@H]1CCCN1C(=O)C1CCN(S(=O)(=O)c2ccc(C)cc2)CC1	.	-7%	-1%
O=C(NC(=S)N(CCCCO)C1CCCCC1)c1sc2ccccc2c1Cl	-1%	0.89µM*	0.1µM*
COc1ccc(C)cc1Nc1n[n+](-c2ccccc2)c(-c2ccc(C(=O)O)cc2)s1	.	4%	-7%
CCc1nnc(NC(=O)CSc2nnc(-c3ccco3)o2)s1	3%	?	11µM*
COc1ccc(-c2oc3ccccc3c(=O)c2O)cc1OC	-4%	?	6.3µM*
COc1cccc(NC(=O)C(OC(=O)c2ccc([N+](=O)[O-])o2)c2ccccc2)c1 (centres undefined)	0%	-28%	14µM*
SMILES	KinaseGlo FLuc	VP16 counter	RORg inh
COc1ccccc1C(CNC(=O)CSc1ccc2ccccc2c1)N(C)C (centres undefined)	.	2%	-6%
COC(=O)c1ccc(C2/C(=C(/O)c3ccc4c(c3)CC(C)O4)C(=O)C(=O)N2Cc2ccncc2)cc1 (centres undefined)	.	3%	3%
O=C(Nc1ccc(Br)cn1)c1ccc2ccccc2c1	.	3%	3%
COc1c(O)ccc2c1CN1CCc3cc4c(cc3[C@@H]1C2)OCO4	-4%[7.66 µM]	.	.
Cc1nc(NC(=S)NC(=O)c2cccs2)ccc1Br	1%	13µM*	1.4µM*
Cc1cc(NC(=O)CN2C(=O)/C(=C/c3cccc(Br)c3)SC2=S)no1	-2%	3%	-38%
O=C(NC1CCCCC1)C(=S)N1CCOCC1	-3%	7%[10 µM]	3%

Bioassay records: PubChem BioAssay, National Center for Advancing Translational Sciences (NCATS)
